Compound activity as filed in PubChem.
DAX1 inh-1 – NR0B1 (DAX1) inhibition; P51843; HEK293 Gal4-DAX1 luciferase reporter, luminescence; inhibition, % at 6.75 µM; 0.99% of 340,000 active; AID 504766;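 active = inhibition above the mean over all tested compounds plus 3 SD, cut at about 4.2% in these data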;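 also: inhibition shows as a rise in luminescence from relieved DAX1 repression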
Target sequence (P51843 207-470 limits assumed): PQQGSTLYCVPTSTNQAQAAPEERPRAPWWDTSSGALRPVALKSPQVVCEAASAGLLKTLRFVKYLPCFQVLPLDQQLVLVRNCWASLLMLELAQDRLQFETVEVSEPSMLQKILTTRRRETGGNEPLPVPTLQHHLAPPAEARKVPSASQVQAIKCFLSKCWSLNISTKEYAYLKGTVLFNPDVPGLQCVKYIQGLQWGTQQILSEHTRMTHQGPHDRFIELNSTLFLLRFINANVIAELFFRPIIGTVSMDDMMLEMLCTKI
ssDAF12 agonist – activators of S. stercoralis DAF-12 nuclear receptor; HEK293 ssDAF-12/GRIP1 lit1-tk-luc reporter, luminescence; % of 3 µM dafachronic acid response; activation, % at 6.8 µM; 1% of 370,000 active; AID 652126;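 active = activation above the mean over all tested compounds plus 3 SD, cut at about 0.9% in these data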
DAX1 inh-2 – inhibitors of DAX1 repression of SF-1 activated StAR promoter | HEK293T StAR-luciferase reporter, SF-1/DAX-1 repression relief | inhibition, % at 6.8 µM | 1.1% of 370,000 active;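 active = inhibition above the mean over all tested compounds plus 3 SD, cut at about 3.6% in these data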;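 also: higher inhibition means more luminescence from relief of DAX-1 repression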
hcDAF-12 act – H. contortus DAF-12 activation, primary screen. activation, % at 6.8 µM. HEK293 hcDAF-12 lit1-tk-luc reporter, luminescence; 0% DMSO, 100% Δ7-dafachronic acid. 1.4% of 370,000 active;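 active = activation above the mean of all tested compounds plus 3 SD, cut at about 5.5% in these data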
hgDAF-12 ag – hgDAF-12 agonism, primary luciferase screen; activation, % at 6.8 µM; HEK293 GAL4-hgDAF12 UAS-luciferase reporter, agonist luminescence; normalized to butyrate control; 1.8% of 370,000 active; AID 687014;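 active = activation above a cutoff set at the mean of all screened compounds plus 3 SD, cut at about 10% in these data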
DAX1 conf – NR0B1 (human) inhibition, confirmation. shares compounds with DAX1 inh-2. HEK293T StAR-promoter luciferase reporter, SF-1/DAX-1 repression. inhibition, % at 6.8 µM. 87% of 2,400 active;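 active = inhibition above the average of every tested compound plus 3 SD, cut at about 3.8% in these data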;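 also: active compounds raise luminescence by relieving repression of the StAR reporter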
SF1 AF2mut Luc – nonselective inhibitor or artifact in SF-1 mutant DAX1 counter-screen | inhibition, % at 6.8 µM | 78% of 2,400 active | HEK293 StAR-luciferase, SF-1 AF2 mutant, luminescence | shares compounds with DAX1 inh-2;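 active = inhibition above the mean of all tested compounds plus 3 SD, cut at about 3% in these data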
Hits are given with their value; - = inactive; . = no result shown. Shown are actives, neighbours in structure and some others; about 4.1% of the full set was active somewhere.

SMILES	DAX1 inh-1	ssDAF12 agonist	DAX1 inh-2	hcDAF-12 act	hgDAF-12 ag	DAX1 conf	SF1 AF2mut Luc
COC(=O)[C@]12C[C@H](CC(=O)NCc3ccc(OC)c(OC)c3)C(=O)N(CCc3ccc(OC)c(OC)c3)C1=C[C@H](COCc1ccccc1)O[C@@H]2C	.	-	-	-	-	.	.
COc1ccc(N2C(=O)c3ccccc3NC23CCCCC3)cc1	-	-	4.5	-	12	13	6.5
COc1ccccc1NC(=O)Nc1ccc2c(c1)nc(C)n2C	-	-	6.0	-	13	17	9.7
CN(C)c1ccc(-c2ccnc3c2CC(C)(C(=O)Nc2ccccc2)O3)cc1 (stereo not drawn)	.	-	-	-	-	.	.
CCNC(=O)C1(C)CCN(C(=O)c2cc(F)ccc2C)C1 (stereo not drawn)	.	-	-	-	-	.	.
O=C(NC1CCCCC1)C(=O)c1c[nH]c2ccccc12	-	-	6.5	-	-	8.5	5.5
C=C(c1ccc(OC)cc1)c1ccc(OC)cc1	-	-	-	-	-	.	.
N#Cc1c(NC(=O)/C=C/c2ccco2)sc2c1CCCC2	-	-	5.1	6.2	-	31	-
COCc1c(C(=O)NCC(c2ccco2)N2CCCC2)oc2ccccc12 (stereo not drawn)	-	-	-	-	-	.	.
CCN(CC)S(=O)(=O)c1cccc(C(=O)NC2=NCCS2)c1	-	-	-	-	-	.	.
CCN(CC)c1ccc(/C=N/NC(=O)OC)c(O)c1	-	-	-	-	-	.	.
c1ccc(OCCSc2nnnn2C2CCCCC2)cc1	-	-	4.5	-	13	11	8.3
Cc1noc(C)c1C(=O)Nc1nc2ccc(Cl)cc2s1	-	-	5.5	-	-	-	-
O=C(NCc1csc(-c2cccs2)n1)c1ccccc1	-	-	-	-	-	.	.
O=C(O)c1cccc(NC(=S)NC(=O)c2ccc3ccccc3c2)c1	-	-	10.6	-	-	8.0	4.4
COC(=O)[C@]12C[C@H](CC(=O)NCC3CCCCC3)C(=O)N(Cc3ccc4c(c3)OCO4)C1=C[C@H](C(C)(C)C)O[C@@H]2C	.	-	-	-	-	.	.
c1ccc2c(c1)CCCN2c1nc(N2CCOCC2)nc(N2CCOCC2)n1	-	-	-	-	-	.	.
COCCn1c(C)cc(C(=O)CN2C(=O)NC3(CCCCCC3)C2=O)c1C	-	-	6.8	-	-	4.5	-
C#CCN1CC(N(C)CCO)CS1(=O)=O (stereo not drawn)	.	-	-	-	-	.	.
COc1cccc(NC(=O)Nc2c(-c3ccc(C)cc3)nc3ncccn23)c1	.	-	-	-	-	.	.
O=C(CCS(=O)(=O)c1ccccc1)N(CCCN1CCOCC1)c1nc2ccc(F)cc2s1	-	-	6.7	-	-	5.5	-
COc1ccc(-c2ccnc3ncnn23)cc1	-	-	-	-	-	.	.
CC(C)(C)c1ccc(C(=O)NC(=S)NNC(=O)COc2ccccc2)cc1	-	-	12.0	-	11.1	-	-
CC1CCN(c2nc3ccc(C(=O)NCCCN4CCCCC4)cc3s2)CC1	-	-	5.9	-	11.4	12.3	7.2
CN1CCCN(S(=O)(=O)c2ccc3c(c2)CCC(=O)N3)CC1	.	-	-	-	-	.	.
SMILES	DAX1 inh-1	ssDAF12 agonist	DAX1 inh-2	hcDAF-12 act	hgDAF-12 ag	DAX1 conf	SF1 AF2mut Luc
CC1(C(=O)NS(=O)(=O)c2ccc(C#N)cc2)CCN1C(=O)c1ccccc1CCc1ccccc1 (stereo not drawn)	.	-	-	-	-	.	.
COc1ccc(C=C2CCc3ccccc3C2=O)cc1	.	-	6.6	-	-	7.2	-
O=C(NCCC1=CCCCC1)c1ccc([N+](=O)[O-])cc1	-	-	4.6	-	13	13	7.2
CC1(C)Cc2cccc(OCC(=O)NCCc3ccccc3)c2O1	-	-	5.1	-	-	4.5	3.1
CC(=O)N1C[C@H]2CON(C)[C@H]2C[C@H]1c1ccccc1-c1ccccc1	.	-	-	-	-	.	.
O=C(Nc1ccc2ccccc2c1)c1cnccn1	-	-	5.5	6.4	11	14	7.9
Cc1ccc(NC(=O)C(=O)NCCCN2CCCC2=O)cc1	-	-	6.5	-	12	9.7	6.5
C[C@H](O)[C@@H]1CN2CCc3c([nH]c4cccc(-c5ccc6c(c5)OCO6)c34)[C@@H]2C[C@@H]1N(C)C(=O)c1ccco1	.	-	-	-	-	.	.
CNc1nnc(SCC(=O)c2cc(C)n(C3CC3)c2C)s1	-	-	5.0	-	-	6.7	-
CCOc1ccc(NC(=O)c2ccc3c(c2)N(C)CCS3)cc1	-	-	5.0	-	-	5.0	-
O=C(Cc1ccc(-c2ccccc2)cc1)Nc1ccccn1	-	-	-	-	-	.	.
Cc1n[nH]c(C)c1NC(=O)CN1CCN(S(=O)(=O)c2ccc(C(F)(F)F)cc2)CC1	-	-	4.6	-	-	-	5.2
Cc1cc(NC(=O)COc2ccc3ccccc3c2Br)no1	-	-	6.0	-	-	5.6	6.0
O=C(Cc1ccc(NC(=O)C2CCN(C(=O)C3CCCC3)CC2)cc1)Nc1cccc(C(=O)N2CCCC2)c1	.	-	-	-	-	.	.
CCOC1=C2[C@@H](CN(S(=O)(=O)c3ccc(C)cc3)[C@H]2c2cccc3ccccc23)[C@H]2C(=O)N(C)C(=O)[C@H]2C1	.	-	-	-	-	.	.
Cc1c(C(=O)OCC(=O)NCc2ccco2)oc2ccccc12	-	-	4.5	-	-	-	-
Cn1ccc(C(=O)NC(=S)Nc2ccc([N+](=O)[O-])cc2O)n1	-	-	8.3	-	-	10.5	5.8
CC1CCc2nc(NC(=O)C3CC3)sc2C1 (stereo not drawn)	-	-	-	-	-	.	.
O=CN1N=C(c2ccccc2)CC1c1ccccc1[N+](=O)[O-] (stereo not drawn)	-	-	-	-	-	.	.
COc1ccc(-c2ccc(NC(=O)c3ccco3)cc2)nn1	-	-	9.0	-	-	12.9	-
O=C(CCn1c(=O)oc2ccccc21)NCCN1CCc2ccccc2C1	-	-	-	-	-	.	.
CCOc1ccc(NS(=O)(=O)c2ccc(C(=O)NCC(c3ccc(OC)cc3)N3CCCC3)cc2)cc1 (stereo not drawn)	-	-	7.5	-	-	7.0	4.9
COC(=O)[C@]12CCCCC=C1N(Cc1ccc3c(c1)OCO3)C(=O)[C@H](CC(=O)NCc1ccccc1)C2	.	-	-	-	-	.	.
Nc1ccn([C@@H]2O[C@H](CNCc3ccc(N4CCNCC4)cc3)[C@@H](O)[C@H]2O)c(=O)n1	-	-	-	-	-	.	.
CCc1nnc(NC(=O)c2cc(C)oc2C)s1	-	-	9.5	-	-	7.9	5.6
CC1(C(=O)N/N=C/c2ccccc2)CC1(Br)Br (stereo not drawn)	-	-	-	-	-	.	.
CCOC(=O)c1csc(NC(=O)c2cccs2)n1	-	-	8.7	-	-	10.4	6.7
Fc1ccc(-c2nnc(-c3ccc(Cl)cc3Cl)o2)cc1	-	-	5.3	-	12	8.3	3.6
COC(=O)C1=C(C)NC(C)=C(C(=O)OC)C1c1ccc2ccccc2n1	-	-	-	-	-	.	.
O=C(NCc1ccccc1)OCCN1C(=O)CCC12CCC(c1ccccc1)CC2 (stereo not drawn)	.	-	-	-	-	.	.
